From PubChem BioAssay (NCATS)
Results filed as inconclusive are left out. Activity calls are given as the source filed them. The call rests on the fitted dose curve; in most records, active means well fitted curve in the direction sought with a large enough effect; inconclusive means small, poorly fitted or top-dose-only effect, or another doubt; inactive means no such curve, though single readings can be large; an effect the other way counts as inactive or inconclusive.

How the values were obtained:
[1] = BET inhibitor-based combinations targeting novel dependencies in MECOM-rearranged (r) AML: MV-4-11 cell line (AID 2202233); further: nearly all actives have a fitted effect of over 45% in size
How it was run: (§1)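 Using pin-tool transfer, drugs were added in 11 doses to cells (500/well), incubated 48 hr, and assessed with CellTiter-Glo. Z-AUC is a mean-centring transformation applied separately to each screened line.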

[2] = BET inhibitor-based combinations targeting novel dependencies in MECOM-rearranged (r) AML: HNT-34 cell line (AID 2202234); further: nearly all actives have a fitted effect of over 35% in size
How it was run: as §1

[3] = BET inhibitor-based combinations targeting novel dependencies in MECOM-rearranged (r) AML: UCSD-AML1 cell line (AID 2202235); further: nearly all actives have a fitted effect of over 40% in size
How it was run: as §1

[4] = BET inhibitor-based combinations targeting novel dependencies in MECOM-rearranged (r) AML: AML-194 cell line (AID 2202237; further: nearly all actives have a fitted effect of over 40% in size)
How it was run: (§2)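 Viability of cells (500 per well) is scored by luminescent CellTiter-Glo at 48 hr post-dosing. Eleven-point titrations are normalized to DMSO and empty controls and reduced to AUC values.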

[5] = BET inhibitor-based combinations targeting novel dependencies in MECOM-rearranged (r) AML: AML-191 cell line (AID 2202236; further: nearly all actives have a fitted effect of over 35% in size)
How it was run: as §2
Potency means the concentration at half of the fitted maximal effect.

SMILES | Potency [1] | Potency [2] | Potency [3] | Potency [4] | Potency [5]
Cc1ccc(-c2nc(N)nc3c2nnn3Cc2cccc(CO[C@H]3CCOC3)n2)o1 | inactive | inactive | inactive | inactive | –
CN1CCN(Cc2ccc(Nc3ncc(Cl)c(Nc4ccccc4S(=O)(=O)N(C)C)n3)cc2)CC1 | 0.0539 µM (active) | 0.108 µM (active) | 0.135 µM (active) | 0.215 µM (active) | 0.152 µM (active)
Cc1c(CN2CCN(C(=O)[C@H](C)O)CC2)sc2c(N3CCOCC3)nc(-c3cnc(N)nc3)nc12 | 0.525 µM (active) | – | 0.0525 µM (active) | – | –
C=CCc1cccc(/C=N/NC(=O)CN2CCN(Cc3ccccc3)CC2)c1O | 16.6 µM (active) | – | 23.5 µM (active) | – | 8.33 µM (active)
CCNC(=O)Nc1ccc(Oc2ncnc(N)c2/C=N/OC)cc1Cl | 18.6 µM (active) | 20.9 µM (active) | 23.5 µM (active) | 23.5 µM (active) | 16.6 µM (active)
Cc1ccc(-c2nn(C(C)(C)CNC(=O)c3ccncc3)c3ncnc(N)c23)cc1 | 11.8 µM (active) | 8.33 µM (active) | 7.42 µM (active) | 7.42 µM (active) | 7.42 µM (active)
CN[C@@H]1C[C@H]2O[C@@](C)([C@@H]1OC)n1c3ccccc3c3c4c(c5c6ccccc6n2c5c31)C(=O)N[C@H]4O | 0.0215 µM (active) | 0.428 µM (active) | 0.135 µM (active) | 0.382 µM (active) | –
COc1ccc2[nH]c(C(=O)N3CCC(CC(C)(C)O)CC3)cc2c1 | inactive | inactive | – | inactive | –
O=C(Nc1ccccc1)Nc1ccc(-c2ccc(C(=O)[C@@H]3CCC[C@H]3C(=O)O)cc2)cc1 | inactive | inactive | – | inactive | inactive
C=CC(=O)N1CCc2ccc(-n3c(=O)ccc4cnc5ccc(-c6cnn(C)c6)cc5c43)cc21 | 0.288 µM (active) | 0.407 µM (active) | 0.229 µM (active) | 0.574 µM (active) | 0.812 µM (active)
O=C(/C=C/c1ccc(Cl)cc1)N1CCC2(CC1)CN(Cc1ccc(Cl)c(Cl)c1)C(=O)O2 | 20.9 µM (active) | 26.3 µM (active) | – | inactive | –
COc1ccc(C2=N[C@H](c3ccc(Cl)cc3)[C@H](c3ccc(Cl)cc3)N2C(=O)N2CCNC(=O)C2)c(OC(C)C)c1 | 23.5 µM (active) | 23.5 µM (active) | inactive | – | 26.3 µM (active)
COc1ccc(CC2c3cc(OC)c(OC)cc3CC[N+]2(C)CCC(=O)OCCCCCOC(=O)CC[N+]2(C)CCc3cc(OC)c(OC)cc3C2Cc2ccc(OC)c(OC)c2)cc1OC (configuration not stated) | 18.6 µM (active) | – | inactive | – | –
Cc1cc2cc(Oc3ccnc(Nc4cccc(CS(=O)(=O)NCCN(C)C)c4)n3)ccc2[nH]1 | 3.32 µM (active) | 13.2 µM (active) | 16.6 µM (active) | 16.6 µM (active) | 18.6 µM (active)
O=C(NCc1ccccc1)[C@H](Cc1ccccc1)NC(=O)[C@H]1O[C@@H]1C(=O)NCCc1ccc(O)cc1 | 23.5 µM (active) | – | inactive | inactive | inactive
O=c1oc2c(C3OCCCO3)c(O)ccc2c2c1CNCC2 | inactive | inactive | inactive | inactive | 18.6 µM (active)
COc1cc(C(=O)NC(N)=Nc2ccc(C)c(NC(=O)c3ccc(-c4ccccc4)cc3)c2)cc(OC)c1OC | 18.6 µM (active) | 18.6 µM (active) | – | 23.5 µM (active) | 18.6 µM (active)
Clc1ccc(C(Cn2ccnc2)OCc2ccsc2Cl)c(Cl)c1 (configuration not stated) | 23.5 µM (active) | 18.6 µM (active) | – | 23.5 µM (active) | 23.5 µM (active)
Cc1[nH]c(/C=C2\C(=O)Nc3ccc(S(=O)(=O)Cc4c(Cl)cccc4Cl)cc32)c(C)c1C(=O)N1CCC[C@@H]1CN1CCCC1 | 5.9 µM (active) | 18.6 µM (active) | 8.33 µM (active) | 9.34 µM (active) | 9.34 µM (active)
Cc1c(-c2ccc(-c3ccccc3F)cc2)nc2ccc(F)cc2c1C(=O)O | 0.209 µM (active) | inactive | 0.742 µM (active) | 0.662 µM (active) | –
CC[C@H](C)C(=O)O[C@H]1C[C@H](O)C=C2C=C[C@H](C)[C@H](CC[C@@H](O)C[C@@H](O)CC(=O)O)[C@H]21 | inactive | inactive | inactive | inactive | –
CCC1CCCCN1C(=O)n1ncc(C(O)(c2ccccc2)c2ccccc2)n1 (configuration not stated) | 14.8 µM (active) | – | 20.9 µM (active) | – | 14.8 µM (active)
